# From PubChem BioAssay AID1053119 (Broad Institute, 2014)
# Measured potencies and affinities stand elsewhere. Records with an inconclusive call do not appear. The source made the active and inactive calls.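 The calls were made as follows: active = signal loss from cell killing with fitted potency at or below twice the top valid dose; inconclusive = flat drop of 30 to 70%, or unreliable curve fit; inactive = opposite direction, flat within 30%, or weaker potency.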
# Assay: viability loss in A549 lung cancer cells – cell-based, cherry-picks, 26 µM top dose, cytotoxicity control, dose response (AID 1053119)
row,Structure (SMILES),outcome
1,Cc1ccc(CS(=O)Cc2ccc(C(=O)NC3CCCC(C)C3C)o2)cc1 (stereo not given),inactive
2,Cc1cccc(NC(=O)Nc2ccc(S(=O)(=O)Nc3onc(C)c3C)cc2)c1,inactive
3,CCOc1ccccc1NC(=O)c1c(NC(=O)CCC(=O)O)sc2c1CCCCC2,inactive
4,CCCCOc1ccc(C(C)NC(=O)C2CCCN(S(=O)(=O)CCC)C2)cc1 (stereo not given),inactive
5,C[C@@H]1CN([C@H](C)CO)C(=O)c2cc(-c3ccccc3)cnc2O[C@H]1CN(C)C(=O)c1cccc(F)c1,inactive
6,CC(C)(C)[S@@](=O)N1Cc2cc(C(=O)NCc3ccccc3F)nc(-c3cccc(-c4cncnc4)c3)c2[C@H]1CCO,inactive
7,C[C@H]1CN([C@@H](C)CO)C(=O)c2cc(-c3ccccc3)cnc2O[C@@H]1CN(C)C(=O)c1cccc(F)c1,inactive
8,O=C(Nc1ccccc1F)N1C[C@H]2[C@@H](c3ccccc31)[C@H](CO)N2C(=O)C1CC1,inactive
9,COC(=O)c1cn(CC(=O)NCc2ccco2)c2ccccc12,inactive
10,C[C@H](CO)N1C[C@H](C)[C@@H](CN(C)C(=O)c2cccc(F)c2)Oc2ncc(-c3ccccc3)cc2C1=O,inactive
